In PubChem BioAssay (EPA / NIEHS) one finds outcome and AC50 data, which are given here for 6 compounds.

Read-out in assay [1]: Interleukin-8 (IL8), CXCL8 (gene 3576)
In words: BSK_CASM3C_IL8: BioMAP Diversity Plus: CASM3C Assay for Interleukin-8 (IL8) Biomarker Activity (AID 2283042).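 Note: IL-8 protein level quantified by ELISA.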 Particulars: primary human coronary artery smooth muscle cells; actives raise or lower the signal.

Read-out in assay [2]: Human Leukocyte Antigen - DR isotype (HLADR), HLA-DRA (gene 3122)
Kind of assay: BSK_CASM3C_HLADR: BioMAP Diversity Plus: CASM3C Assay for Human Leukocyte Antigen - DR isotype (HLADR) Biomarker Activity (AID 2283043).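 Note: cell-surface HLA-DR protein level quantified by ELISA.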 Particulars: primary human coronary artery smooth muscle cells; actives raise or lower the signal.

Read-out in assay [3]: Macrophage colony-stimulating factor (MCSF), CSF1 (gene 1435)
Kind of assay: BSK_CASM3C_MCSF: BioMAP Diversity Plus: CASM3C Assay for Macrophage colony-stimulating factor (MCSF) Biomarker Activity (AID 2283044).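 Note: M-CSF protein amount quantified by ELISA after 24 h exposure.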 The note with it: primary human coronary artery smooth muscle cells; actives raise or lower the signal.

Read-out in assay [4]: Low-density lipoprotein receptor (LDLR), LDLR (gene 3949)
Kind of assay: BSK_CASM3C_LDLR: BioMAP Diversity Plus: CASM3C Assay for Low-density lipoprotein receptor (LDLR) Biomarker Activity (AID 2283045).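 Note: LDLR protein level on the cell surface quantified by ELISA.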 The note with it: primary human coronary artery smooth muscle cells; actives raise or lower the signal.

Read-out in assay [5]: Monocyte Chemoattractant Protein-1 (MCP1), CCL2 (gene 6347)
In words: BSK_CASM3C_MCP1: BioMAP Diversity Plus: CASM3C Assay for Monocyte Chemoattractant Protein-1 (MCP1) Biomarker Activity (AID 2283046).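 Note: MCP-1 level quantified by ELISA 24 h after dosing.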 Particulars: primary human coronary artery smooth muscle cells; actives raise or lower the signal.

Read-out in assay [6]: Monokine induced gamma interferon (MIG), CXCL9 (gene 4283)
Kind of assay: BSK_CASM3C_MIG: BioMAP Diversity Plus: CASM3C Assay for Monokine induced gamma interferon (MIG) Biomarker Activity (AID 2283048).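 Note: MIG protein level measured by ELISA.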 Particulars: primary human coronary artery smooth muscle cells; actives raise or lower the signal.

Read-out in assay [7]: serum amyloid A (SAA), SAA1 (gene 6288)
In words: BSK_CASM3C_SAA: BioMAP Diversity Plus: CASM3C Assay for serum amyloid A (SAA) Biomarker Activity (AID 2283049).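 Note: SAA protein level quantified by ELISA.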 The note with it: primary human coronary artery smooth muscle cells; actives raise or lower the signal.

Assay [8] is described as follows: BSK_CASM3C_SRB: Viability Assessment in the BioMAP Diversity Plus: CASM3C Assay (AID 2283050).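 Note: total protein by SRB staining as cytotoxicity measure in parallel cultures; cells exposed to compound for 24 h.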 The note with it: primary human coronary artery smooth muscle cells.
Read-out in assay [9]: Thrombomodulin, THBD (gene 7056)
In words: BSK_CASM3C_Thrombomodulin: BioMAP Diversity Plus: CASM3C Assay for Thrombomodulin Biomarker Activity (AID 2283051).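 Note: thrombomodulin protein level measured by ELISA 24 h after dosing.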 Particulars: primary human coronary artery smooth muscle cells; actives raise or lower the signal.

Read-out in assay [10]: Tissue Factor, F3 (gene 2152)
In words: BSK_CASM3C_TissueFactor: BioMAP Diversity Plus: CASM3C Assay for Tissue Factor Biomarker Activity (AID 2283052).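 Note: cell surface tissue factor protein level read by ELISA.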 Particulars: primary human coronary artery smooth muscle cells; actives raise or lower the signal.

Read-out in assay [11]: Interferon-gamma inducible Protein 10 (IP10), CXCL10 (gene 3627)
Kind of assay: BSK_hDFCGF_IP10: BioMAP Diversity Plus: hDFCGF Assay for Interferon-gamma inducible Protein 10 (IP10) Biomarker Activity (AID 2283053). The note with it: primary human foreskin fibroblasts; actives raise or lower the signal. In a few lines: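 Primary foreskin fibroblasts, human; 24 h compound exposure; IP-10 by ELISA; bidirectional fit vs DMSO.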

Read-out in assay [12]: Urokinase-type plasminogen activator receptor (uPAR), PLAUR (gene 5329)
In words: BSK_CASM3C_uPAR: BioMAP Diversity Plus: CASM3C Assay for Urokinase-type plasminogen activator receptor (uPAR) Biomarker Activity (AID 2283054).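 Note: cell-surface uPAR protein level quantified by ELISA.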 Particulars: primary human coronary artery smooth muscle cells; actives raise or lower the signal.

Read-out in assay [13]: Vascular cell adhesion molecule 1 (VCAM1), VCAM1 (gene 7412)
In words: BSK_CASM3C_VCAM1: BioMAP Diversity Plus: CASM3C Assay for Vascular cell adhesion molecule 1 (VCAM1) Biomarker Activity (AID 2283055).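 Note: VCAM-1 protein level quantified by ELISA on the cells.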 The note with it: primary human coronary artery smooth muscle cells; actives raise or lower the signal.

Read-out in assay [14]: Collagen III, COL3A1 (gene 1281)
In words: BSK_hDFCGF_CollagenIII: BioMAP Diversity Plus: hDFCGF Assay for Collagen III Biomarker Activity (AID 2283056). Particulars: primary human foreskin fibroblasts; actives raise or lower the signal. A digest of the protocol:
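Cells: human foreskin fibroblasts, primary. Dosing followed by 24 h incubation, then ELISA for collagen III. Both increases and decreases scored relative to DMSO.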

Read-out in assay [15]: Epidermal growth factor receptor (EGFR), EGFR (gene 1956)
In words: BSK_hDFCGF_EGFR: BioMAP Diversity Plus: hDFCGF Assay for Epidermal growth factor receptor (EGFR) Biomarker Activity (AID 2283057). Particulars: primary human foreskin fibroblasts; actives raise or lower the signal. A digest of the protocol:
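hDFCGF system, primary human foreskin fibroblasts; compound 24 h; EGFR measured by ELISA; DMSO = negative control/baseline; bidirectional fitting.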

Read-out in assay [16]: Interleukin-8 (IL8), CXCL8 (gene 3576)
Kind of assay: BSK_hDFCGF_IL8: BioMAP Diversity Plus: hDFCGF Assay for Interleukin-8 (IL8) Biomarker Activity (AID 2283058). Particulars: primary human foreskin fibroblasts; actives raise or lower the signal. In a few lines: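 IL-8 levels from compound-treated primary human fibroblasts were read by ELISA at 24 h, with DMSO serving as baseline for bidirectional fitting.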

Assay [17] is described as follows: BSK_hDFCGF_Proliferation: Cell Proliferation Assessment in the BioMAP Diversity Plus: hDFCGF Assay (AID 2283059).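 Note: curves fitted for both rise and fall of signal versus DMSO baseline.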 Particulars: primary human foreskin fibroblasts. A digest of the protocol: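 Total protein read at 560 nm after 0.1% SRB staining of TCA-fixed human skin fibroblasts, […]. Activity is fitted in both directions relative to DMSO as baseline.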

Read-out in assay [18]: Macrophage colony-stimulating factor (MCSF), CSF1 (gene 1435)
In words: BSK_hDFCGF_MCSF: BioMAP Diversity Plus: hDFCGF Assay for Macrophage colony-stimulating factor (MCSF) Biomarker Activity (AID 2283060). Particulars: primary human foreskin fibroblasts; actives raise or lower the signal. In a few lines:
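M-CSF levels, determined by ELISA, are taken at 24 h after dosing human skin fibroblasts. Responses in either direction are fitted with DMSO serving as the baseline.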

Assay [19] in a line: BSK_hDFCGF_SRB: Viability Assessment in the BioMAP Diversity Plus: hDFCGF Assay (AID 2283061).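 Note: cells exposed to compound for 24 h before the read.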 Particulars: primary human foreskin fibroblasts. In a few lines: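 Cells were dosed with test chemical, cultured 24 h, fixed with 10% TCA, then stained with 0.1% SRB and read at 560 nm. The fibroblasts were human foreskin primary cells, and DMSO served as baseline.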
A short description of assay [20]: BSK_CASM3C_Proliferation: Cell Proliferation Assessment in the BioMAP Diversity Plus: CASM3C Assay (AID 2283047).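 Note: sulforhodamine B total protein stain as relative cell number at 560 nm; sub-confluent cells exposed 48 h before staining; fitted both ways against DMSO so gain or loss of cell number.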 The note with it: primary human coronary artery smooth muscle cells.

Structures are written as SMILES. Calls of active or inactive are those of the source. Rule for the calls: active = hit-call score of the fitted dose curve at least 0.9, where 1 is the maximum; inactive = score below 0.9.

The AC50 is the concentration at which the activity in the assay is half-maximal.

For `ClC1=C(Cl)[C@]2(Cl)[C@@H]3[C@@H]4C[C@@H]([C@H]5O[C@@H]45)[C@@H]3[C@@]1(Cl)C2(Cl)Cl`, the result in [1], in assay [2], in assay [3], in assay [4], in assay [5] and in assay [6] was inactive. Moreover, the result in assay [8], in assay [9], in assay [10], in assay [11], in [12] and in assay [13] was inactive. Further, the outcome in assay [14], in assay [15], in [16], in assay [18] and in assay [19] was inactive. Besides, the AC50 in assay [7] was 0.468 µM (active); in assay [17] it was 8.97 µM (active).

Regarding `O=C(N[C@H]1CN2CCC1CC2)c1cc2ccoc2cn1`, the outcome in assay [1], in [2], in assay [3], in assay [4], in [5] and in assay [20] was inactive. The outcome in [6], in [7], in assay [8], in [9], in [10] and in assay [11] was inactive. Also, the outcome in assay [12], in assay [13], in assay [14], in assay [15], in assay [16] and in [17] was inactive. Further, in assay [19], the result was inactive.

`Cc1ccccc1CO[C@@H]1C[C@@]2(C(C)C)CC[C@]1(C)O2`: the result in assay [1], in assay [2], in assay [3], in [4], in assay [5] and in assay [20] was inactive. Besides, the result in [6], in [7], in assay [8], in [9], in assay [10] and in [11] was inactive. The result in assay [12], in assay [13], in assay [14], in assay [15], in assay [16] and in [17] was inactive. For the same compound, the outcome in [19] was inactive.

For `C=CC(=O)NCNC(=O)C=C`, the result in assay [1], in assay [2], in [3], in assay [4], in [5] and in assay [20] was inactive. Further, the result in [6], in assay [7], in [8], in [9], in assay [10] and in [11] was inactive. The result in assay [12], in assay [13], in [14], in assay [15], in assay [16] and in [17] was inactive. Also, in [19], the outcome was inactive.

Regarding `ClC1=C(Cl)[C@]2(Cl)[C@@H]3[C@@H](Cl)[C@H]4O[C@H]4[C@@H]3C1(Cl)C2(Cl)Cl`, the outcome in assay [1], in [2], in assay [3], in assay [4], in assay [5] and in assay [6] was inactive. The outcome in assay [7], in [8], in [9], in [10], in [11] and in assay [12] was inactive. In addition, the result in assay [13], in [14], in assay [15] and in assay [16] was inactive. For the same compound, the AC50 is 12.3 µM (active) in assay [20], 5.9 µM (active) in [17] and 5.55 µM (active) in assay [19].

On to `Clc1ccc(C(c2ccccc2Cl)C(Cl)(Cl)Cl)cc1` (centres undefined), for which the result in assay [1], in [6], in [10] and in assay [15] was inactive. Also, the half-maximal activity concentration (AC50) in [2] is 17.6 µM (active); in [3], 13.8 µM (active); in [4] it was 14.3 µM (active); in assay [5] it was 23.7 µM (active); in assay [20] it was 20.1 µM (active); in assay [8], 22.8 µM (active). Also, the concentration at half-maximal activity (AC50) was 19.6 µM (active) in assay [9]; 7.73 µM (active) in assay [11]; 25.6 µM (active) in assay [12]; 11.7 µM (active) in assay [13]; 6.51 µM (active) in assay [14]; 10.8 µM (active) in assay [16]. The concentration at half-maximal activity (AC50) in assay [17] is 6.94 µM (active); in assay [18], 8.37 µM (active); in [19], 6.8 µM (active).
